# Assay results: PubChem BioAssay (EPA / NIEHS)
# The source made the active and inactive calls. Rule for the calls: active = hit-call score of the fitted dose curve at least 0.9, where 1 is the maximum; inactive = score below 0.9.
# Columns and labels:
# [1] = read-out: Transforming growth factor beta 1 (TGFb1), TGFB1 (gene 7040); test: BSK_KF3CT_TGFb1: BioMAP Diversity Plus: KF3CT Assay for Transforming growth factor beta 1 (TGFb1) Biomarker Activity (AID 2283072); details: primary human keratinocytes with fibroblasts; actives raise or lower the signal
# In short: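 Human keratinocyte/foreskin fibroblast co-culture; TGF-b1 measured by ELISA 24 h after dosing, fitted bidirectionally versus DMSO. Cytotoxicity checked in parallel cultures by total protein (SRB staining, 560 nm).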
# [2] = read-out: C-C motif chemokine 2 (Homo sapiens) (UniProt P13500); test: BSK_KF3CT_MCP1: BioMAP Diversity Plus: KF3CT Assay for Monocyte Chemoattractant Protein 1 (MCP1/CCL2) Biomarker Activity (AID 2283073); details: primary human keratinocytes with fibroblasts; actives raise or lower the signal
# In short: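 ELISA read-out of MCP-1, 24 h post-dose, in primary human skin keratinocytes co-cultured with fibroblasts. Parallel SRB staining monitors cytotoxicity; changes fitted both directions relative to DMSO.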
# [3] = read-out: Matrix Metallopeptidase 9 (MMP9), MMP9 (gene 4318); test: BSK_KF3CT_MMP9: BioMAP Diversity Plus: KF3CT Assay for Matrix Metallopeptidase 9 (MMP9) Biomarker Activity (AID 2283074); details: primary human keratinocytes with fibroblasts; actives raise or lower the signal;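 for AC50: MMP9 protein level quantified by ELISA in the co-culture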
# In short: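 Human keratinocyte and foreskin fibroblast co-culture exposed to chemicals for 24 h; MMP9 biomarker measured by ELISA, bidirectional fitting relative to DMSO; cytotoxicity tracked by SRB total protein staining in parallel cultures.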
# [4] = read-out: urokinase plasminogen activator (uPA), PLAU (gene 5328); test: BSK_KF3CT_uPA: BioMAP Diversity Plus: KF3CT Assay for urokinase plasminogen activator (uPA) Biomarker Activity (AID 2283075); details: primary human keratinocytes with fibroblasts; actives raise or lower the signal
# In short: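 Primary human keratinocyte/foreskin fibroblast co-culture exposed to chemical; uPA measured by ELISA at 24 h. Bidirectional fit versus DMSO, with parallel SRB total-protein staining for cytotoxicity.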
# CD40, CD40 (gene 958) [5] = test: BSK_LPS_CD40: BioMAP Diversity Plus: LPS Assay for CD40 Biomarker Activity (AID 2283076); details: primary human HUVEC with PBMC; actives raise or lower the signal
# In short: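 In the LPS system of human endothelial cells with peripheral blood mononuclear cells, CD40 levels were read by ELISA 24 h post-treatment. Signal changes in either direction were fitted against the DMSO baseline, with parallel SRB protein staining.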
# [6] = read-out: E-selectin (Homo sapiens) (UniProt P16581); test: BSK_LPS_Eselectin: BioMAP Diversity Plus: LPS Assay for Eselectin Biomarker Activity (AID 2283077); details: primary human HUVEC with PBMC; actives raise or lower the signal
# In short: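 E-selectin ELISA on LPS-stimulated endothelial cell/PBMC co-cultures, read 24 h post-treatment; gains and losses fitted against DMSO. Parallel SRB staining (0.1% SRB after 10% TCA fixation, 560 nm) flags overt cytotoxicity.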
# [7] = read-out: Interleukin-8 (IL8), CXCL8 (gene 3576); test: BSK_LPS_IL8: BioMAP Diversity Plus: LPS Assay for Interleukin-8 (IL8) Biomarker Activity (AID 2283078); details: primary human HUVEC with PBMC; actives raise or lower the signal
# In short: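 ELISA read-out of IL-8 after 24 h chemical treatment of LPS-activated endothelial/PBMC human primary co-cultures. Changes either up or down relative to DMSO; overt cytotoxicity checked by sulforhodamine B staining in parallel wells.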
# [8] = read-out: Monocyte Chemoattractant Protein-1 (MCP1), CCL2 (gene 6347); test: BSK_LPS_MCP1: BioMAP Diversity Plus: LPS Assay for Monocyte Chemoattractant Protein-1 (MCP1) Biomarker Activity (AID 2283081); details: primary human HUVEC with PBMC; actives raise or lower the signal
# In short: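 Secreted MCP-1 read by ELISA at 24 h post-dosing in an LPS-activated co-culture of endothelial cells with peripheral blood mononuclear cells. Fits run in both directions, DMSO as baseline; parallel SRB staining tracks overt cytotoxicity.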
# [9] = BSK_LPS_PGE2: BioMAP Diversity Plus: LPS Assay for Prostaglandin E2 (PGE2) Biomarker Activity (AID 2283082); details: primary human HUVEC with PBMC; actives raise or lower the signal;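 for AC50: secreted prostaglandin E2 measured by ELISA in LPS-stimulated co-culture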
# In short: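 HUVEC plus human PBMC co-culture stimulated with LPS; secreted PGE2 quantified by ELISA 24 h after chemical dosing. Activity fitted bidirectionally against DMSO baseline; parallel SRB staining (0.1% SRB after 10% TCA fixation, 560 nm) flags overt cytotoxicity.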
# [10] = read-out: Macrophage colony-stimulating factor (MCSF), CSF1 (gene 1435); test: BSK_LPS_MCSF: BioMAP Diversity Plus: LPS Assay for Macrophage colony-stimulating factor (MCSF) Biomarker Activity (AID 2283083); details: primary human HUVEC with PBMC; actives raise or lower the signal
# In short: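 Bidirectional fitting against DMSO was applied to M-CSF levels read by ELISA at 24 h post-dose. The system pairs human umbilical vein endothelium with peripheral blood mononuclear cells; parallel SRB staining tracked cytotoxicity.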
# [11] = read-out: Tissue Factor, F3 (gene 2152); test: BSK_LPS_TissueFactor: BioMAP Diversity Plus: LPS Assay for Tissue Factor Biomarker Activity (AID 2283084); details: primary human HUVEC with PBMC; actives raise or lower the signal
# In short: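 Compound was added to an endothelial cell/PBMC co-culture, and after 24 h tissue factor (CD142) was read by ELISA. Gain or loss of signal was fitted against a DMSO baseline, and parallel SRB staining (560 nm) tracked overt cytotoxicity.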
# [12] = read-out: Tumor necrosis factor (Homo sapiens) (UniProt P01375); test: BSK_LPS_TNFa: BioMAP Diversity Plus: LPS Assay for Tumour Necrosis Factor alpha (TNFa) Biomarker Activity (AID 2283085); details: primary human HUVEC with PBMC; actives raise or lower the signal
# In short: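 Human umbilical vein endothelial cells co-cultured with PBMC and stimulated with LPS. TNFa was measured by ELISA 24 h after chemical dosing, fitted bidirectionally relative to DMSO.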
# [13] = read-out: Vascular cell adhesion molecule 1 (VCAM1), VCAM1 (gene 7412); test: BSK_LPS_VCAM1: BioMAP Diversity Plus: LPS Assay for Vascular cell adhesion molecule 1 (VCAM1) Biomarker Activity (AID 2283086); details: primary human HUVEC with PBMC; actives raise or lower the signal
# In short: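 Human umbilical vein endothelial cells co-cultured with PBMC and stimulated with LPS; VCAM-1 measured by ELISA 24 h after dosing. Bidirectional curve fitting against DMSO baseline; cytotoxicity tracked in parallel by SRB total-protein staining.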
# CD38, CD38 (gene 952) = test: BSK_SAg_CD38: BioMAP Diversity Plus: SAg Assay for CD38 Biomarker Activity (AID 2283087); details: primary human HUVEC with PBMC; actives raise or lower the signal
# In short: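 Human HUVEC plus PBMC co-culture stimulated with superantigen; CD38 measured by ELISA 24 h after chemical dosing. Fluorescence read-out, bidirectional fit against DMSO; cytotoxicity tracked in parallel by SRB and Alamar Blue.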
# CD40, CD40 (gene 958) [14] = test: BSK_SAg_CD40: BioMAP Diversity Plus: SAg Assay for CD40 Biomarker Activity (AID 2283088); details: primary human HUVEC with PBMC; actives raise or lower the signal
# In short: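 CD40 is measured by fluorescence ELISA in an endothelial/PBMC primary human co-culture at 24 h post-dose. Fitting is bidirectional, DMSO baseline. Parallel SRB staining (560 nm) flags cytotoxicity.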
# CD69, CD69 (gene 969) = test: BSK_SAg_CD69: BioMAP Diversity Plus: SAg Assay for CD69 Biomarker Activity (AID 2283089); details: primary human HUVEC with PBMC; actives raise or lower the signal;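 for AC50: cell surface CD69 protein quantified by ELISA with fluorescence detection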
# In short: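 Values derive from bidirectional fitting relative to DMSO vehicle. Cells: umbilical vein endothelium plus peripheral blood mononuclear cells, treated 24 h before fluorescent ELISA for CD69.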
# [15] = read-out: Monocyte Chemoattractant Protein-1 (MCP1), CCL2 (gene 6347); test: BSK_SAg_MCP1: BioMAP Diversity Plus: SAg Assay for Monocyte Chemoattractant Protein-1 (MCP1) Biomarker Activity (AID 2283090); details: primary human HUVEC with PBMC; actives raise or lower the signal
# In short: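 MCP-1 levels in the endothelial–PBMC SAg co-culture were quantified by ELISA at 24 h post-dosing; both increases and decreases versus DMSO scored. Cytotoxicity monitored by SRB total protein in parallel cultures.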
# [16] = read-out: E-selectin (Homo sapiens) (UniProt P16581); test: BSK_SAg_Eselectin: BioMAP Diversity Plus: SAg Assay for Eselectin Biomarker Activity (AID 2283091); details: primary human HUVEC with PBMC; actives raise or lower the signal
# In short: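 Cell-surface E-selectin is read by ELISA at 24 h in the SAg co-culture of HUVEC and PBMC. Curves are fitted in both directions relative to DMSO. Parallel SRB total-protein staining tracks overt toxicity.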
# Chain of E-selectin (Homo sapiens) (P16581 whole entry, looked up): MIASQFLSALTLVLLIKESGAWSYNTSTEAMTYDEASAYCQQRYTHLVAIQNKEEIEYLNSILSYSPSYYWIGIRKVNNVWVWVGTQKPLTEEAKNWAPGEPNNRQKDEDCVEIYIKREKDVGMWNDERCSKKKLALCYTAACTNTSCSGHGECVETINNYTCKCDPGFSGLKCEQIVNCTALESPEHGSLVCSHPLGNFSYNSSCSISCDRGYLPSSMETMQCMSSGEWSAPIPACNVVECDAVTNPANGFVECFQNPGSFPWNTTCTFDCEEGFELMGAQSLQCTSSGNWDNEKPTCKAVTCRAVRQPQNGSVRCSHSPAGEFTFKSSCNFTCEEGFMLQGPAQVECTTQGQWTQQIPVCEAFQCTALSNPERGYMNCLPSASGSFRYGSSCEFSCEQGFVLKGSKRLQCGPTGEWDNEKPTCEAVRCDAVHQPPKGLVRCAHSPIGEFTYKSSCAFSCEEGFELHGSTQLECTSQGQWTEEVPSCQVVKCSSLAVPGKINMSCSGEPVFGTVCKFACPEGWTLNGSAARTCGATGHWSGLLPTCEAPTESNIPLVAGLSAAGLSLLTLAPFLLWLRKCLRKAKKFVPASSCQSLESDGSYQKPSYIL
# Chain of Tumor necrosis factor (Homo sapiens) (P01375 whole entry, looked up): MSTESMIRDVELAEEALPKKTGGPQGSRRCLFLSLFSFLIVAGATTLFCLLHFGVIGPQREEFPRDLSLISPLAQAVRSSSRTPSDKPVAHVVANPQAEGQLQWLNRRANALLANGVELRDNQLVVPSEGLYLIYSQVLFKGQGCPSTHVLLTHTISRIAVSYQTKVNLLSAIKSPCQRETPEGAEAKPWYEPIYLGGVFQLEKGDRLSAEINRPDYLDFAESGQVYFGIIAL
compound,measurement,setting,value
N[C@@H](Cc1cc(I)c(Oc2ccc(O)c(I)c2)c(I)c1)C(=O)O,outcome,[1],inactive
same,outcome,[2],inactive
same,outcome,[3],inactive
same,outcome,[4],inactive
same,outcome,"CD40, CD40 (gene 958) [5]",inactive
same,AC50,[6],13.6 µM (active)
same,outcome,[7],inactive
same,outcome,[8],inactive
same,outcome,[9],inactive
same,outcome,[10],inactive
same,AC50,[11],3.17 µM (active)
same,outcome,[12],inactive
same,outcome,[13],inactive
same,outcome,"CD38, CD38 (gene 952)",inactive
same,outcome,"CD40, CD40 (gene 958) [14]",inactive
same,outcome,"CD69, CD69 (gene 969)",inactive
same,outcome,[15],inactive
same,outcome,[16],inactive
O=C(c1ccccc1)C1CCCCC1,outcome,[1],inactive
same,outcome,[2],inactive
same,outcome,[3],inactive
same,outcome,[4],inactive
same,outcome,"CD40, CD40 (gene 958) [5]",inactive
same,outcome,[6],inactive
same,outcome,[7],inactive
same,outcome,[8],inactive
same,outcome,[9],inactive
same,outcome,[10],inactive
same,outcome,[11],inactive
same,outcome,[12],inactive
same,outcome,[13],inactive
same,outcome,"CD38, CD38 (gene 952)",inactive
same,outcome,"CD40, CD40 (gene 958) [14]",inactive
same,outcome,"CD69, CD69 (gene 969)",inactive
same,outcome,[15],inactive
same,outcome,[16],inactive
O=C(Nc1ccc([N+](=O)[O-])cc1Cl)c1cc(Cl)ccc1O,outcome,[1],inactive
same,AC50,[2],0.148 µM (active)
same,AC50,[3],0.313 µM (active)
same,AC50,[4],0.266 µM (active)
same,AC50,"CD40, CD40 (gene 958) [5]",0.161 µM (active)
same,outcome,[6],inactive
same,AC50,[7],0.47 µM (active)
same,AC50,[9],0.178 µM (active)
same,AC50,[10],0.148 µM (active)
same,outcome,[11],inactive
same,AC50,[12],0.583 µM (active)
same,AC50,[13],0.175 µM (active)
same,AC50,"CD38, CD38 (gene 952)",0.148 µM (active)
same,AC50,"CD40, CD40 (gene 958) [14]",0.17 µM (active)
same,AC50,"CD69, CD69 (gene 969)",0.335 µM (active)
same,AC50,[15],0.148 µM (active)
same,AC50,[16],0.148 µM (active)
CCC(C)OC(=O)N1CCCCC1CCO (stereo unspecified),outcome,[1],inactive
same,outcome,[2],inactive
same,outcome,[3],inactive
same,outcome,[4],inactive
same,outcome,"CD40, CD40 (gene 958) [5]",inactive
same,outcome,[6],inactive
same,outcome,[7],inactive
same,outcome,[8],inactive
same,outcome,[9],inactive
same,outcome,[10],inactive
same,outcome,[11],inactive
same,outcome,[12],inactive
same,outcome,[13],inactive
same,outcome,"CD38, CD38 (gene 952)",inactive
same,outcome,"CD40, CD40 (gene 958) [14]",inactive
same,outcome,"CD69, CD69 (gene 969)",inactive
same,outcome,[15],inactive
same,outcome,[16],inactive
